# Reference: PubChem BioAssay (NCATS)
# Inconclusive results are not listed. A call without a number means that no potency is given here. The source made the active and inactive calls. Calls follow the shape of the dose curve; as a rule, active = well fitted curve in the direction sought with a large enough effect; inconclusive = small, poorly fitted or top-dose-only effect, or another doubt; inactive = no such curve, though single readings can be large; an effect the other way counts as inactive or inconclusive.
# Experiments:
# [1] = Cell Viability - LYMP2-002 (AID 977);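 also: series mostly up to about 92 µM; compound exposure lasted 24 h at 37 °C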
# Method in brief: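 Human lymphoblastoid LYMP2-002 cells, 2500 per well, exposed to compounds for 24 h at 37 C in complete medium; viability read as intracellular ATP by CellTiter-Glo luminescence, AC50 from Hill fits.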
# [2] = Cell Viability - LYMP2-006 (AID 978); also: series mostly up to about 92 µM; nearly all actives have a fitted effect of over 60% in size
# Method in brief: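 Cells are seeded at 2500 per well and rested 5 hr at 37 C. Compounds are added across a concentration series for 24 hr at 37 C, after which ATP is quantified by luciferase luminescence.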
# [3] = Cell Viability - LYMP2-007 (AID 979);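 also: cells exposed to compound for 24 h before reading; nearly all actives have a fitted effect of over 60% in size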
# Method in brief: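 Human lymphoblastoid LYMP2-007 cells (2500/well) preincubated 5 h at 37 C, then treated 24 h at 37 C in complete medium. Viability by CellTiter-Glo ATP luminescence after 30 min at room temperature; AC50 from Hill fits.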
# [4] = Cell Viability - LYMP2-008 (AID 980); also: nearly all actives have a fitted effect of over 60% in size
# Method in brief: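 LYMP2-008 lymphoblastoid cells (2500/well) plated 5 h, then treated 24 h at 37 C in complete medium. Viability read as intracellular ATP by CellTiter-Glo luminescence after 30 min at room temperature; AC50 from Hill fits.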
# [5] = Cell Viability - LYMP2-010 (AID 981); also: nearly all actives have a fitted effect of over 55% in size
# Method in brief: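 Human lymphoblastoid LYMP2-010 cells (2500/well) treated 24 h at 37 C in complete medium; viability read as intracellular ATP by CellTiter-Glo luminescence. AC50 from Hill fits of concentration-response data; tetraoctylammonium bromide positive control.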
# [6] = Cell Viability - LYMP2-012 (AID 982);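 also: cellular ATP by luciferase luminescence where a drop means cytotoxicity; cells exposed to compound for one day before reading; nearly all actives have a fitted effect of over 55% in size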
# [7] = Cell Viability - LYMP2-014 (AID 983); also: series mostly up to about 92 µM; nearly all actives have a fitted effect of over 50% in size
# Method in brief: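 LYMP2-014 human lymphoblastoid cells, 2500/well, treated 24 h at 37 C in complete medium; viability by CellTiter-Glo ATP luminescence after 30 min at room temperature. AC50 from Hill fits of qHTS concentration-response; tetraoctylammonium bromide positive control.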
# [8] = Cell Viability - LYMP2-016 (AID 984); also: nearly all actives have a fitted effect of over 55% in size
# Method in brief: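 Cells were seeded at 2500 per well and rested 5 hr before a 24 hr compound exposure at 37 C. Viability was then gauged as cellular ATP by luciferase luminescence, with AC50 values fitted to the Hill equation.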
# [9] = Cell Viability - LYMP2-018 (AID 985); also: nearly all actives have a fitted effect of over 50% in size
# Method in brief: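 Human lymphoblastoid LYMP2-018 cells, 2500/well, settled 5 hr at 37 C then exposed to compound 24 hr at 37 C; intracellular ATP measured by CellTiter-Glo luminescence. AC50 from Hill-equation concentration-response fits.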
# [10] = Cell Viability - LYMP2-020 (AID 986); also: series mostly up to about 92 µM; nearly all actives have a fitted effect of over 55% in size
# Method in brief: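 Human lymphoblastoid LYMP2-020 cells (2500/well) preincubated 5 h at 37 C, then treated 24 h at 37 C. Viability measured as intracellular ATP by CellTiter-Glo luminescence after 30 min at room temperature; AC50 from Hill fits.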
# [11] = Cell Viability - LYMP2-022 (AID 987); also: nearly all actives have a fitted effect of over 55% in size
# Method in brief: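 LYMP2-022 lymphoblastoid cells (2500/well, complete medium) were treated with compounds for 24 hours at 37 C; intracellular ATP was then read by CellTiter-Glo luminescence after 30 min at room temperature. AC50 values were derived from Hill-equation fits.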
# [12] = Cell Viability - LYMP2-024 (AID 988); also: nearly all actives have a fitted effect of over 60% in size
# Method in brief: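 Human lymphoblastoid LYMP2-024 cells (2500/well) rested 5 hr, then treated with compound for 24 hr at 37 C in complete medium. Viability was measured as intracellular ATP by CellTiter-Glo luminescence. AC50 values came from Hill-equation fits.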
# [13] = Cell Viability - LYMP2-026 (AID 989); also: nearly all actives have a fitted effect of over 50% in size
# Method in brief: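 Human lymphoblastoid LYMP2-026 cells, 2500/well, exposed to compound 24 h at 37 C in complete medium. Viability as intracellular ATP by CellTiter-Glo luminescence; AC50 from Hill fits of qHTS concentration-response.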
# [14] = Cell Viability - LYMP1-002 - Assay at 24 hr (AID 993); also: potency is read from the fitted curve at half-maximal effect
# Method in brief: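 Human lymphoblastoid LYMP1-002 cells (2500/well) treated 24 h at 37 °C; viability as intracellular ATP by CellTiter-Glo luminescence. Tetraoctylammonium bromide as positive control; AC50 from Hill-equation fits of qHTS concentration-response.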
# [15] = Cell Viability - LYMP1-002 - Assay at 40 hr (AID 994); also: nearly all actives have a fitted effect of over 60% in size
# Method in brief: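 LYMP1-002 human lymphoblastoid cells (2500/well, complete medium) were treated with compounds for 40 hr at 37 C. Intracellular ATP was measured by CellTiter-Glo luminescence, and AC50 values came from Hill-equation fits of concentration-response data; tetraoctylammonium bromide was the positive control.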
# [16] = target: Alpha-galactosidase (Coffea arabica) (UniProt Q42656); assay: Counterscreen for Glucocerebrosidase Inhibitors: qHTS Assay for Coffee Bean alpha-Galactosidase at pH 5.9 (AID 998)
# Method in brief: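 Green coffee bean enzyme (2 nM) with 4-methylumbelliferyl alpha-D-galactopyranoside (80 uM) in 50 mM citric acid, 0.005% Tween-20, pH 5.9, 20 min at room temperature; compounds 0.7 nM–77 uM. Stopped at pH 10, fluorescence Ex365/Em440; Hill-fit AC50.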
# Sequence of Alpha-galactosidase (Coffea arabica) (Q42656 whole entry, looked up): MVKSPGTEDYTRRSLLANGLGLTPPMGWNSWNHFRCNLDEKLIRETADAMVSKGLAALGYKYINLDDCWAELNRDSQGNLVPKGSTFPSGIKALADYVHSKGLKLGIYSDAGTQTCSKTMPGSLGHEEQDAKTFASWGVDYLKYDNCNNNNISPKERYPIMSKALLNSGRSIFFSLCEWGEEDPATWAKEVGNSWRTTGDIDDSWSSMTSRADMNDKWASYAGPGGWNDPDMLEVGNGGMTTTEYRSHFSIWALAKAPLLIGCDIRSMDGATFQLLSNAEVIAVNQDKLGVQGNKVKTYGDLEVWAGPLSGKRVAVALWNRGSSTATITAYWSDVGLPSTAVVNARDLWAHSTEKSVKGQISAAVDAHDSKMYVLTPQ
structure (smiles),measurement,setting,value
Clc1ccc(C(c2ccc(Cl)cc2)C(Cl)(Cl)Cl)cc1,outcome,[1],inactive
same,outcome,[2],inactive
same,outcome,[3],inactive
same,outcome,[4],inactive
same,Potency,[5],inactive
same,outcome,[6],inactive
same,outcome,[7],inactive
same,outcome,[8],inactive
same,Potency,[9],inactive
same,outcome,[10],inactive
same,Potency,[11],inactive
same,outcome,[12],inactive
same,outcome,[13],inactive
same,Potency,[14],50.1 µM (active)
same,Potency,[15],inactive
COc1ccc(C2CNC(=O)C2)cc1OC1CCCC1 (stereo not drawn),outcome,[16],inactive
O=c1[nH]c(=O)n([C@H]2C[C@H](O)[C@@H](CO)O2)cc1Br,outcome,[16],inactive
CC(=O)c1ccc(S(=O)(=O)NC(=O)NC2CCCCC2)cc1,outcome,[16],inactive
CN1CCC[C@@H]1c1cccnc1,outcome,[16],inactive
CN1[C@@H]2CC[C@H]1CC(OC(c1ccccc1)c1ccccc1)C2 (stereo partly drawn),outcome,[16],inactive
NCCCNCCSP(=O)(O)O,outcome,[16],inactive
C[N+](C)(C)CCOC(N)=O,outcome,[16],inactive
CNCCC=C1c2ccccc2CCc2ccccc21,outcome,[16],inactive
Nc1ccccc1,outcome,[2],inactive
same,outcome,[3],inactive
same,outcome,[4],inactive
same,Potency,[5],inactive
same,outcome,[6],inactive
same,outcome,[7],inactive
same,outcome,[8],inactive
same,Potency,[9],inactive
same,outcome,[10],inactive
same,Potency,[11],inactive
same,outcome,[12],inactive
same,outcome,[13],inactive
same,Potency,[14],inactive
same,Potency,[15],inactive
NCCCCCC(=O)O,outcome,[16],inactive
CN(C)C(=O)Oc1ccc[n+](C)c1,outcome,[16],inactive
CC(C)C(=O)c1c(C(C)C)nn2ccccc12,outcome,[16],inactive
NC1CCN(c2cccc(Cl)n2)CC1,outcome,[16],inactive
CC(=O)O[C@H]1C(=O)[C@@]2(C)[C@H]([C@H](OC(=O)c3ccccc3)[C@]3(O)C[C@H](OC(=O)[C@H](O)[C@@H](NC(=O)c4ccccc4)c4ccccc4)C(C)=C1C3(C)C)[C@]1(OC(C)=O)CO[C@@H]1C[C@@H]2O,outcome,[16],inactive
CN(C)CCOC(=O)COc1ccc(Cl)cc1,outcome,[16],inactive
CC(=O)OCC(=O)[C@@]1(O)CC[C@H]2[C@@H]3CCC4=CC(=O)CC[C@]4(C)[C@H]3C(=O)C[C@@]21C,outcome,[16],inactive
CN1C[C@H](C(=O)N[C@]2(C)O[C@@]3(O)[C@@H]4CCCN4C(=O)[C@H](Cc4ccccc4)N3C2=O)C=C2c3cccc4[nH]cc(c34)C[C@H]21,outcome,[1],inactive
same,outcome,[2],inactive
same,outcome,[3],inactive
same,outcome,[4],inactive
same,outcome,[7],inactive
same,Potency,[9],inactive
same,outcome,[10],inactive
same,outcome,[13],inactive
same,Potency,[14],inactive
same,Potency,[15],inactive
Cc1scc2c1N(C(=O)CN1CCN(C)CC1)c1ccccc1NC2=O,outcome,[16],inactive
CN=C(NC#N)NCCSCc1nc[nH]c1C,outcome,[16],inactive
CCN(CC)CCNC(=O)c1cc(S(C)(=O)=O)ccc1OC,outcome,[16],inactive
NCCS(=O)(=O)O,outcome,[16],inactive
CN1CCN(CC(=O)N2c3ccccc3C(=O)Nc3cccnc32)CC1,outcome,[16],inactive
C[N+](C)(C)CCCCCC[N+](C)(C)C,outcome,[16],inactive
NC(=O)N1c2ccccc2C=Cc2ccccc21,outcome,[16],inactive
Nc1ccccc1C(=O)O,outcome,[1],inactive
same,outcome,[2],inactive
same,outcome,[3],inactive
same,outcome,[4],inactive
same,Potency,[5],inactive
same,outcome,[6],inactive
same,outcome,[7],inactive
same,outcome,[8],inactive
same,Potency,[9],inactive
same,outcome,[10],inactive
same,Potency,[11],inactive
same,outcome,[12],inactive
same,outcome,[13],inactive
same,Potency,[14],inactive
same,Potency,[15],inactive
CCn1nc(C(=O)O)c(=O)c2cc3c(cc21)OCO3,outcome,[16],inactive
CN1C(C)(C)CCCC1(C)C,outcome,[16],inactive
C[C@]12CCC(=O)C=C1CC[C@@H]1[C@@H]2CC[C@@]2(C)[C@H]1CC[C@]2(C)O,outcome,[1],inactive
same,outcome,[2],inactive
same,outcome,[3],inactive
same,outcome,[4],inactive
same,Potency,[5],inactive
same,outcome,[7],inactive
same,outcome,[8],inactive
same,Potency,[9],inactive
same,outcome,[10],inactive
same,Potency,[11],inactive
same,outcome,[12],inactive
same,outcome,[13],inactive
same,Potency,[14],inactive
same,Potency,[15],inactive
CCOC(=O)c1cnc2c(cnn2CC)c1NN=C(C)C,outcome,[16],inactive
CC(=O)Oc1cc(C(C)C)c(OCCN(C)C)cc1C,outcome,[16],inactive
NC(N)=NC(=O)Cc1c(Cl)cccc1Cl,outcome,[16],inactive
COC(=O)C(c1ccccc1)C1CCCCN1 (stereo not drawn),outcome,[1],inactive
same,outcome,[2],inactive
same,outcome,[3],inactive
same,outcome,[4],inactive
same,Potency,[5],inactive
same,outcome,[6],inactive
same,outcome,[7],inactive
same,outcome,[8],inactive
same,Potency,[9],inactive
same,outcome,[10],inactive
same,outcome,[13],inactive
same,Potency,[14],inactive
same,Potency,[15],inactive
